Experimental findings from ChEMBL document CHEMBL1201862, “PubChem BioAssay data set” (2004) are described below.

Hit rate of the full screen: of about 400,000 compounds, about 2,100 (0.53%) were called active. About 14% were inconclusive and are not listed. How the calls were made is not given here. The sample as a whole holds a higher share of actives than the screen did.

For the assay, the target named is Ataxin-2 (Homo sapiens) (UniProt Q99700). The assay is described as follows: qHTS for Inhibitors of ATXN expression. It is filed as functional.
Chain of Ataxin-2 (Homo sapiens) (Q99700 whole entry): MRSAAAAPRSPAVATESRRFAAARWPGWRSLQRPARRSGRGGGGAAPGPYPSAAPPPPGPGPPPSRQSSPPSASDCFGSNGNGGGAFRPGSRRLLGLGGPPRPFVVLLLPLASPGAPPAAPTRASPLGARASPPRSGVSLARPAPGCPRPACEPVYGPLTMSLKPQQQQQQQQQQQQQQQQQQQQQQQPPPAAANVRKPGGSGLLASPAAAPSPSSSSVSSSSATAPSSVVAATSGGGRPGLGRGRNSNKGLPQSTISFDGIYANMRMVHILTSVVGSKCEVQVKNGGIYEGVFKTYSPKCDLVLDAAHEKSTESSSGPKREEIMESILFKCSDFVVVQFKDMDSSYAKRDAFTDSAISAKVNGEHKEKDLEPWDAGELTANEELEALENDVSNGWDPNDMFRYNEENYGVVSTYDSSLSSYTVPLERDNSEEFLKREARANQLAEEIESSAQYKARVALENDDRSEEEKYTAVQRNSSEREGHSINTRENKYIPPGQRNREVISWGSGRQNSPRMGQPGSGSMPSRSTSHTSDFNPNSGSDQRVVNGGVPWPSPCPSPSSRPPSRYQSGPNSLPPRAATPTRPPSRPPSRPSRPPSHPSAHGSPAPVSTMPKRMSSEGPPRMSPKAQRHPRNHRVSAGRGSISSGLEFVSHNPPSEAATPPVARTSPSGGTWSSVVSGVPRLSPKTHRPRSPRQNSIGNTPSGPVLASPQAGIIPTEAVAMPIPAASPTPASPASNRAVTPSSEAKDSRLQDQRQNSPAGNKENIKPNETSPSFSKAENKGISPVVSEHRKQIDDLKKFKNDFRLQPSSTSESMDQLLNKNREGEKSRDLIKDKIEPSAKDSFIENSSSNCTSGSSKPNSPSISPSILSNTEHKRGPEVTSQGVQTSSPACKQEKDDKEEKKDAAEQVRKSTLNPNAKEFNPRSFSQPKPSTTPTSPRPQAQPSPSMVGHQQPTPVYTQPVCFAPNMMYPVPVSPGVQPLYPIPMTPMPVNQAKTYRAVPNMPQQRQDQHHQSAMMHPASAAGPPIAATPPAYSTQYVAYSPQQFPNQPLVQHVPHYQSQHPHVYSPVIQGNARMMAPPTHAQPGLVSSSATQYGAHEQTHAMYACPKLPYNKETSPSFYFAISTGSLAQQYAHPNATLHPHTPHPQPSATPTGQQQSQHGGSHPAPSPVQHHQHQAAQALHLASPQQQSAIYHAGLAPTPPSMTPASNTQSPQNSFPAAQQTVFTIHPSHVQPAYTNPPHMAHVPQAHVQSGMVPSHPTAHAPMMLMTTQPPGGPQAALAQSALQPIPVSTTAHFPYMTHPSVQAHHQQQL
Turning to `O=C1C=C(NCCc2ccccc2)C2(CCCCC2)O1`, the Potency result is “inactive”.
Then `CCC(=O)OCCNc1cc(Sc2nccn2C)c2nonc2c1[N+](=O)[O-]`, with 35.5 µM (active).
Regarding `CCOc1ccc(C2=CC(c3cc(Br)ccc3F)n3ncnc3N2)cc1Cl` (stereo unspecified), the Potency entry was “inactive”.
Next, `C=CCc1ccc(O)c(-c2ccc(O)c(CC=C)c2)c1`: 28.2 µM (active).
Regarding `CSc1c(CC(=O)NCCCO)n(Cc2ccccc2)c2ccccc12`, the Potency entry was “inactive”.
Then `COc1ccc(C(=O)c2oc3ccccc3c2NC(=O)c2ccc(F)cc2)cc1`, with “inactive”; and `CC1=CC(C)(C)Nc2ccc(OC(=O)CN3C(=O)c4ccccc4C3=O)cc21`, with 25.1 µM (active).
Next, `CCCc1cc(=O)oc2cc(O[C@@H]3O[C@H](CO)[C@@H](O)[C@H](O)[C@H]3O)ccc12`: “inactive”.
Next, `CCOC(=O)[C@]12CCC=C1N(Cc1cccc3ccccc13)C(=O)[C@H](CC(=O)NCc1ccc(OC)c(OC)c1)C2`: 39.8 µM (active); `Cc1ccccc1NC(=O)c1ccc(N(Cc2ccccc2)S(C)(=O)=O)cc1`: 35.5 µM (active); `CCCCCCn1c(=O)n2n(c1=O)[C@@H]1CN(S(=O)(=O)c3ccc(C)cc3)C[C@]1(O)[C@@H](OC(=O)NCc1ccccc1)C2`: 28.2 µM (active).
As to `CCCCCCc1cc2cc(-c3nnc(-c4cc(OC)c(OC)c(OC)c4)o3)c(=O)oc2cc1O`, the Potency result is “inactive”.
Regarding `Clc1ccc2c(SCC3CO3)c3ccccc3nc2c1` (stereo unspecified), the Potency is 23.8 µM (active).
Then `NC(=O)c1cc2ccc(O)cc2o/c1=N\Cc1ccccc1`, with “inactive”.
Turning to `N#CC(Sc1ccccn1)c1ccc(Cl)cc1` (stereo unspecified), the Potency entry is “inactive”.
Next, `COC(=O)C1=C(C)N(Cc2ccccc2)C(NCC(C)C)=N[C@H]1c1cccc(F)c1`: 31.6 µM (active); `O=C(Nc1ccc(N2CCN(C(=O)c3ccco3)CC2)c(Cl)c1)c1cc2ccccc2o1`: 22.4 µM (active).
Then `O=S(=O)(CCN1CCN(c2ccccn2)CC1)c1ccc(F)cc1`, with “inactive”.
Take `Cc1ccccc1C(=O)NCCCNC(=O)c1ccco1`: the Potency entry was “inactive”.
On to `Cn1cnnc1SCC(=O)Nc1cccc(S(=O)(=O)N2CCOCC2)c1`, for which the Potency result was “inactive”.
For `Cc1sc(Cc2nc(O)cs2)nc1-c1ccccc1`, the Potency entry is “inactive”.
Next, `O=C(Nc1ccc2c(c1)OCO2)c1sc2cc(Cl)ccc2c1Cl`: “inactive”; `CCc1cc(CNC(=O)CC2C(=O)NCCN2Cc2ccc(-c3ccccc3)cc2)on1` (stereo unspecified): 35.5 µM (active).
Next, `COc1ccc(NC(=O)c2ccc(S(=O)(=O)C(F)F)cc2)c(OC)c1`: “inactive”; `Cc1cc(F)ccc1NC(=O)c1sc2nc(-c3cccs3)ccc2c1N`: “inactive”.
Next, `CCN1CCN(Cc2c(O)ccc3c2O/C(=C\c2ccccc2)C3=O)CC1`: “inactive”; `Cc1ccc(-c2cc(C(F)(F)F)n3ncc(C(=O)N4CCCCC4c4cccnc4)c3n2)cc1` (stereo unspecified): “inactive”.
In the case of `COc1ccc(CN2COc3ccc4c(C)cc(=O)oc4c3C2)cc1`, the Potency entry is “inactive”.
Then `Cn1c(SCc2cc(O)nc(C(C)(C)C)n2)nnc1C(F)(F)F`, with “inactive”.
For the molecule `COc1ccc(N/C=C2/C(=O)N(c3cccc(C)n3)C(=O)c3ccccc32)c(OC)c1`, the Potency result is “inactive”.
Next, `CC1CC(=NNC(=O)C2COc3ccccc3O2)CC(C)(C)C1` (stereo unspecified): “inactive”; `O=C(Cn1ccc([N+](=O)[O-])n1)NCc1ccccc1`: “inactive”; `O=C(O)c1ccc(N2C(=O)CC(SC(=NCc3ccc4c(c3)OCO4)Nc3ccc(F)cc3)C2=O)cc1` (stereo unspecified): “inactive”.
On to `COc1ccccc1N1CCN(C(=O)C2CCN(S(=O)(=O)c3ccccc3F)CC2)CC1`, for which the Potency entry is “inactive”.
Next, `COCCNC(=O)c1cc2c(=O)n3cccc(C)c3nc2n(Cc2ccncc2)c1=N`: “inactive”; `CC(C)CN(C(=O)CN1CCCCCC1)c1c(N)n(CC(C)C)c(=O)[nH]c1=O`: “inactive”; `CS(=O)(=O)c1nc([N+](=O)[O-])nn1CCCc1ccccc1`: 39.8 µM (active).
Next, `COC(=O)c1scc(C)c1NC(=O)c1ccc(Cl)cc1`: “inactive”; `Cc1ccc(-c2ccc(/C=C3\SC(N4CCOCC4)=NC3=O)o2)cc1`: “inactive”.
In the case of `C=CCn1cc[n+](-c2nc3ccccc3nc2[N-]S(=O)(=O)c2cccs2)c1`, the Potency entry was “inactive”.
Next, `N#CCC(=O)N/N=C/c1cc(-c2ccccc2)n(-c2ccc(Cl)cc2)c1-c1ccccc1`: “inactive”; `COc1c(OC)c2nc(O)cc3c4ccccc4n(c1=O)c23`: “inactive”; `NS(=O)(=O)c1ccc2nc(NC(=O)c3ccc(Br)o3)sc2c1`: “inactive”.
Next, `O=C(CCN1C(=O)/C(=C\c2ccc(F)cc2)SC1=S)Nc1ccccc1`: “inactive”; `CCN(CC)c1cc(C)c(C#N)c2nc3ccccc3n12`: “inactive”; `COc1cccc(C(=O)/C=C2\Sc3ccccc3N2C)c1`: “inactive”.
As to `Cc1ccc([C@H]2C[C@H](O)[C@@H](n3cc(C4CC4)nn3)CN2Cc2cccs2)cc1`, the Potency is 35.5 µM (active).
Next, `CC(=O)Nc1nn(C)c2nc3ccc(C)cc3cc12`: “inactive”; `Cc1nc(SCc2ccccc2)c2ccsc2n1`: “inactive”; `CC(=O)Nc1cccc(NC(=O)CSc2ncc(C(=O)Nc3ccccc3)c(=O)n2C)c1`: 39.8 µM (active).
Next, `O=c1c2cc(N3CCOCC3)ccc2[nH]c(=S)n1CCc1ccccc1`: “inactive”.
As to `NC[C@@H]1O[C@H](C23CC4CC(CC(C4)C2)C3)Cc2c1ccc(O)c2O`, the Potency was 31.6 µM (active).
`CC12CCC(=O)N1C(C(=O)N1CCN(S(=O)(=O)c3ccc(Br)cc3Cl)CC1)CS2` (stereo unspecified): the Potency result was “inactive”.
Next, `COCCCNC(=O)c1c(N)n(-c2ccccc2)c2nc3ccccc3nc12`: “inactive”; `Oc1ccc(Br)cc1C1Nc2ccccc2S1` (stereo unspecified): “inactive”; `COc1cc(OC)c(NC(C)C(=O)NCc2ccccc2)cc1Cl` (stereo unspecified): “inactive”.
As to `Cc1cccc(OCc2nnc(SCC(=O)O)n2-c2ccccc2)c1`, the Potency was 39.8 µM (active).
For `Nc1nc(-c2ccc(Cl)cc2)c(N=Nc2ccc(S(=O)(=O)N3CCOCC3)cc2)s1`, the Potency is 29.9 µM (active).
Then `Cc1ccnc(NC(=O)c2ccccc2NC(=O)c2ccc(Cl)cc2Cl)c1`, with “inactive”; and `O=C(N[C@@H](Cc1ccccc1)C(=O)OCc1ccccc1)c1[nH]cnc1C(=O)N1CCN(c2ccccc2)CC1`, with 22.4 µM (active).
Take `CCOc1ccc2nc(N3C(=O)CNC3=S)sc2c1`: the Potency was 39.8 µM (active).
Next, `CCOC(=O)Cc1c(C)c2c(O)cc(O)cc2oc1=O`: “inactive”; `Cc1ccc(/C=C2\Oc3c(ccc(O)c3CN3CCN(C)CC3)C2=O)cc1`: “inactive”.
Then `O=c1c2ccccc2c(-c2ccc(F)cc2)nn1-c1ccc(C(F)(F)F)cc1`, with “inactive”; and `COc1cc2ccccc2cc1C(=O)Nc1ccc(O)cc1`, with “inactive”.
`COc1ccc(OC)c(/C=N\NC(=O)c2cc3c(ccc4ccccc43)o2)c1`: the Potency entry is “inactive”.
For the molecule `N#CC1=C(N)OC2=C(CC/C2=C\c2ccccc2Cl)C1c1ccccc1Cl` (stereo unspecified), the Potency result was “inactive”.
As for `Cc1ccc(C(=O)NCc2ccc3c(c2)OCO3)cc1N1CCCC1=O`, the Potency entry was “inactive”.
Take `O=C(COC(=O)c1cc(S(=O)(=O)N2CCCC2)ccc1O)NCCc1ccccc1`: the Potency result is “inactive”.
As for `CC(C)CC(=O)/C=C/n1c(=S)oc2ccccc21`, the Potency was 31.6 µM (active).
Then `O=C1NCCCC1C(=O)N/N=C/c1ccc(Cl)cc1` (stereo unspecified), with “inactive”; and `CCN(CC)C(=O)C1=C(C)N(Cc2ccc(C(C)(C)C)cc2)C(=O)C(CC(=O)NC(c2ccccc2)c2ccccc2)C1` (stereo unspecified), with 28.2 µM (active).
Next, `O=C(Cn1ncc(Cl)c(Cl)c1=O)N1CCN(S(=O)(=O)c2ccc3ccccc3c2)CC1`: 35.5 µM (active).
Then `CCN(CC)Cc1c(O)c(Cl)cc2c(C)c(C)c(=O)oc12`, with “inactive”; and `CCN=C(S)NCc1ccc2[nH]c(C)cc2c1`, with “inactive”.
Regarding `COCCNC(=O)c1c(N)n(CCC2=CCCCC2)c2nc3ccccc3nc12`, the Potency result is “inactive”.
Then `C=CCS(=O)(=O)c1nc2ccccc2s1`, with 35.5 µM (active).
Next, `S=C(c1ccc(-c2ccc(Br)cc2)o1)N1CCOCC1`: “inactive”.
Next, `Cc1ccc(S(=O)(=O)N[C@@H](Cc2ccccc2)C(=O)N2CCC[C@@H]2C(=O)O)cc1`: “inactive”.
`Cc1ccc(OCCn2cc(/C=N/NC(=O)c3ccncc3)c3ccccc32)cc1`: the Potency entry is “inactive”.
Next, `CCN(CC(=O)N(CC(C)C)c1c(N)n(CC(C)C)c(=O)[nH]c1=O)Cc1nc(O)c2ccccc2n1`: “inactive”; `CN1CCN(C(=O)c2ccc(C(F)(F)F)cc2)CC1`: “inactive”.
On to `CCN(CC)c1c([N+](=O)[O-])c(=O)n(CC)c2ccccc12`, for which the Potency result is “inactive”.
Consider `NNC(=O)c1sccc1OCc1ccc(Cl)cc1Cl`, for which the Potency entry is “inactive”.
Then `COc1cc(OC)cc(C(=O)NNC(=S)NC(=O)c2cccnc2)c1`, with “inactive”; and `CCN1CCCC1CNC(=O)c1ccc2c(c1)NC(=O)/C(=C\c1ccc(C)cc1)S2` (stereo unspecified), with 35.5 µM (active); and `COC1=C(c2ccccc2)C(=O)c2ccccc2C1=O`, with “inactive”.
Consider `NN=C(S)NCCc1ccccc1`, for which the Potency entry was “inactive”.
Then `COc1ccc(CN2C(=O)c3cccnc3C2=O)cc1S(=O)(=O)NCc1ccc(C)o1`, with “inactive”; and `CCCN(CC1CC1)C(=S)NC(=O)c1ccccc1C`, with “inactive”; and `O=c1oc2c3c4c(cc2c2c1CCC2)OCCN4CCC3`, with “inactive”.
As to `CN[C@H]1C[C@H]2c3[nH]c4ccc(-c5cccc(C)c5)cc4c3CCN2C[C@H]1[C@H](C)O`, the Potency is 39.8 µM (active).
As to `O=C(CSc1nnc(O)nc1O)N/N=C/C=C/c1ccccc1`, the Potency result is “inactive”.
With `CN(C)CCCN(C(=O)CCOc1ccccc1)c1nc2c(F)cccc2s1`, the Potency was 22.4 µM (active).
Then `OC[C@@H]1[C@@H](c2ccc(Cl)cc2)C(c2ccccc2)=NN1c1ccccc1`, with “inactive”.
Next, `CCNC(=O)c1cc2c(=O)n3cccc(C)c3nc2n(CCc2ccccc2)c1=N`: “inactive”.
